In all, about 3,700 compounds went through this assay and fewer than 10 were called active. The list is a sample of the results. Values without a mark were called inactive. The rule behind the calls is not given here.
assay: NMR binding screen, influenza A RNA promoter, Kd (AID 1637); details: NMR binding to influenza A RNA promoter

SMILES	Kd [mM]
COc1cc(C)c(S(=O)(=O)N2CCN(C)CC2)cc1C	> 4
CNS(=O)(=O)c1cccs1	> 4
C=C1CCC2[C@](C)(CO)[C@H](O)CC[C@@]2(C)[C@@H]1C/C=C1/C(=O)OC[C@H]1O (stereo not given in full)	> 4
CCCN1CCC(N2CCC(O)CC2)CC1	> 4
COCCOc1nc2ccccc2nc1C	> 4
Cc1cc(C)n(S(=O)(=O)c2cc(C)c(C)cc2C)n1	> 4
CC1SC(=NC(=O)c2ccncc2)NC1=O (stereo not given)	> 4
CC1=NN(c2ccc(C)cc2)C(=O)C1	> 4
Cc1ccc(-c2nn3c(C)nnc3s2)cc1N	> 4
COc1ccc(/C=C2/NC(=S)NC2=O)cc1	> 4
Cc1[nH]c2ccccc2c1C(=O)CSc1ncn[nH]1	> 4
COC(=O)c1nc(-c2ccccc2)oc1N(C)C	> 4
NC(=O)C1CCN(C(=O)c2ccccc2F)CC1	> 4
CCOC(=O)c1c(C)[nH]c2ccc(O)cc12	> 4
NC(C(=O)O)C(O)c1ccccc1 (stereo not given)	> 4
C=C(C)[C@@H]1CC[C@]2(CO)CC[C@]3(C)[C@H](CCC4[C@@]5(C)CC[C@H](O)C(C)(C)C5CC[C@]43C)C12 (stereo not given in full)	> 4
CC(C)=NNC(=O)C(=O)Nc1ccc(F)cc1	> 4
NS(=O)(=O)c1ccccc1Cl	> 4
COc1cccc(N2CCNCC2)c1	> 4
O=C(O)C1NCCc2ccccc21 (stereo not given)	> 4
OCc1cccc2c1OCCO2	> 4
CC(C)(C)CC(=O)NNC(=O)c1cnccn1	> 4
Nc1oncc1-c1ccccn1	> 4

SMILES	Kd [mM]
C[C@@H]1OC(O[C@H]2[C@H](OC(=O)[C@]34CCC(C)(C)CC3C3=CCC5[C@@]6(C)CC[C@H](OC7O[C@@H](C)[C@H](O[C@@H]8OC[C@@H](O)[C@H](O)[C@H]8O)[C@@H](O)[C@H]7O)C(C)(C)C6CC[C@@]5(C)[C@]3(C)CC4O)OC[C@H](O)[C@H]2O)[C@H](O)[C@H](O)[C@H]1O[C@@H]1O[C@H](CO)[C@@H](O)[C@H](O)[C@H]1O (stereo not given in full)	> 4
Nc1nonc1-c1nc2ccccc2[nH]1	> 4
Cc1ccc(SCc2nc(-c3ccncc3)no2)cc1	> 4
COc1ccc(/C=C2\SC(N)=NC2=O)cc1	> 4
CC(=O)Nc1cc(C(N)=O)cc(C(N)=O)c1	> 4
O=C1NC(=O)/C(=C\c2ccncc2)S1	> 4
NCc1csc(-c2ccccc2)n1	> 4
O=C(NN1CCOCC1)c1ccccc1F	> 4
COc1nc(N2CCOCC2)nc(N)c1[N+](=O)[O-]	> 4
C(=N\c1nccs1)/c1cccnc1	> 4
NC(=O)CC(=O)NC12CC3CC(CC(C3)C1)C2	> 4
O=C1c2cccnc2C(=O)N1Cc1ccc2c(c1)OCO2	> 4
COc1ccc(NC2=NCC(C)S2)cc1 (stereo not given)	> 4
CCN=Cc1c(O)n(-c2ccccc2C)c(=O)[nH]c1=O	> 4
Cc1cc(=O)oc2cc3c(cc12)OCCO3	> 4
[O-][n+]1onc2c1CCc1c-2nc(-c2ccccc2)n1O	> 4
C=CCCCCCCCCCCCC(O)CC(O)CO (stereo not given) (tested in a mixture with another compound)	> 4
COc1cccc(/C=C/C(=O)O)c1C(C)C	> 4
Nc1ccc2nsnc2c1	> 4
Cc1nn(C)c(Cl)c1C(O)c1c(C)nn(C)c1Cl	> 4
CC1=NNC(=O)C1CCc1ccncc1 (stereo not given)	> 4
CNC(=O)CC1Sc2ccccc2NC1=O (stereo not given)	> 4
O=c1[nH]cc(NCc2ccccc2)c(=O)[nH]1	> 4

SMILES	Kd [mM]
NC(=O)c1ccc(NC(=O)C2CC2)cc1	> 4
CCN1CCn2c1nc(N1CCOCC1)nc2=O	> 4
CC1=C/C(=C\c2c(O)[nH]c(=O)[nH]c2=O)C(C)=N1	> 4
CC(C)(C)NC(=O)CN1C(=O)c2ccccc2S1(=O)=O	> 4
Oc1ccc(C2SCCS2)cc1	> 4
NC(=S)NC(=O)CN1C(=O)c2ccccc2C1=O	> 4
O=C(NC1=NCCS1)c1cccc(F)c1	> 4
O=c1[nH]c(O)c(C=NCc2cccs2)c(=O)[nH]1	> 4
NCc1ccc(-c2ccccn2)s1	> 4
CS(=O)(=O)NC1CCN(Cc2ccccc2)CC1	> 4
OCCCc1nc2ccc(C(F)(F)F)cc2[nH]1	> 4
COC(=O)Nc1nnc(-c2ccncc2)s1	> 4
OC12C=CC(CC1)CC2	> 4
Cc1ccc(SCc2cc(=O)n3[nH]cnc3n2)cc1	> 4
COc1cc(/C=C2/NC(=S)NC2=O)cc(Cl)c1O	> 4
NS(=O)(=O)c1ccc(NC(=O)C2CC2)cc1	> 4
CCCCN1C(=O)C2CC/C(=N/O)CC2C1=O (stereo not given)	> 4
Cc1cccc(N2C(=O)CCC2=O)n1	> 4
O=C(Cc1ccc(F)cc1)Nc1ncccn1	> 4
CN1CCN(CC(=O)N2CCc3ccccc32)CC1	> 4
CS(=O)(=O)c1ccccc1C(=O)Nc1nccs1	> 4
Cc1ccccc1NC(=O)CC1NCCNC1=O (stereo not given)	> 4
O=C(O)CSCc1ccc(Cl)cc1	> 4

SMILES	Kd [mM]
NC(=O)C1CCN(C(=O)c2ccccc2)CC1	> 4
O=C(O)c1cccc2c1OCCCO2	> 4
O=C(O)CCCNC(=O)c1ccccc1C(=O)O	> 4
CSc1nc(=O)[nH]c2c1CCC2	> 4
NCc1c[nH]c2ccccc12	> 4
O=C(CSc1ncn[nH]1)c1ccccc1	> 4
CC1=NN2C(=N)/C(=C\c3cccs3)C(=O)N=C2S1	> 4
CN1CCC(N2CCOCC2)CC1	> 4
CCN1CCC(=NO)CC1	> 4
Cc1csc(SCC(=O)N2CCCC2)n1	> 4
O=S1(=O)CCC2CC=CCC21 (stereo not given)	> 4
Nc1ccc(-n2cccc2)cc1	> 4
O=C(Nc1cccnc1)N1CCOCC1	> 4
CC1(C)Cc2nc(N3CCOCC3)c(C#N)cc2CO1	> 4
Nc1cccc(NC(=O)c2cccs2)c1	> 4
c1cc2n(c1)CCNC2c1ccncc1 (stereo not given)	> 4
Nc1ncnc(Nc2ccccc2C(F)(F)F)n1	> 4
Cc1ccc(CN2C3=NC(=O)CN3c3ccccc32)cc1	> 4
Cn1ccnc1C(O)c1ccccc1 (stereo not given)	> 4
O=C1CSC(=O)N1CN1CCCC1	> 4
NC1=NC(=O)/C(=C/c2ccccc2[N+](=O)[O-])S1	> 4
CCOC(=O)c1ccc2c(c1)nnn2C	> 4
CCSc1nc(N)c(NC(=O)c2ccco2)c(=O)[nH]1	> 4

SMILES	Kd [mM]
O=c1c2ccccc2oc2ccc(O)cc12	> 4
c1ccc(CCN2CCN(CCc3ccccn3)CC2)nc1	> 4
CCC1(CC)C(=O)N=C(N)NC1=O	> 4
CCOC(=O)CNc1ncnc2c1nnn2CC	> 4
Cc1cc(CN2C(=O)c3ccccc3C2=O)on1	> 4
NC1CS(=O)(=O)CC1O (stereo not given)	> 4
NC(=S)CN1CCCC1=O	> 4
Cc1ccccc1NC(=O)C1CC(=O)N=C(N)S1 (stereo not given)	> 4
O=P(c1ccccc1)(c1ccccc1)C1CCOCC1	> 4
Cc1nnsc1C(=O)O	> 4
O=C(CNC(=O)c1ccc(F)cc1)NC1=NCCS1	> 4
O=C(c1ccncc1)c1ccc(Br)cc1	> 4
CCc1cc2c(SCC(=O)O)ncnc2s1	> 4
CC(=O)NC(NC(C)=O)c1ccccc1	> 4
S=c1[nH]nc(-c2cccnc2)n1Cc1ccccc1	> 4
NC(=O)NC1C=CS(=O)(=O)C1 (stereo not given)	> 4
O=C(Nc1cccc2cccnc12)c1cccnc1	> 4
Nc1ncnc(NCc2cccnc2)c1[N+](=O)[O-]	> 4
CN(C)S(=O)(=O)NCc1ccc2c(c1)OCO2	> 4
Cn1nc(C(=O)N2CCCC2)c2ccccc2c1=O	> 4
Cc1cccc(CSc2nncc(=O)[nH]2)c1	> 4
Cc1ccn(S(=O)(=O)c2ccc(F)cc2)n1	> 4
NC(=O)CSc1ccc2nnc(-c3ccccc3)n2n1	> 4
